Hit rate of the full screen: of about 5,600 compounds, about 780 (14%) were called active. Not shown: some 3% with an inconclusive outcome.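 How the source made its calls: active means mean signal decrease across replicates above about 35% based on untreated-well scatter, with enough replicates individually passing (limit read from the data); inconclusive means no rule stated though some were filed; inactive means the rest.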 These entries were drawn from the full list.
Experiment: cytotoxicity in mouse NIH/3T3 fibroblasts, confirmation, cytotoxicity control for T. cruzi proliferation inhibitor project, cell-based, cherry-pick, single point (AID 651742);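 further: 0% = median of neutral control wells and 100% = median of positive control wells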
Settings: NIH/3T3 viability, CellTiter-Glo ATP luminescence, 90 h; at 8.35 µM; active compounds read high

Row | SMILES | cytotoxicity (signal decrease)
1 | O=C(Cc1cccnc1)N1CCCCN2[C@@H](CO)[C@H](c3ccc(C#CC4CCCC4)cc3)[C@@H]2C1 | 23.3% (inactive)
2 | COc1ccc(C#Cc2ccc([C@H]3[C@H](CO)N4CCCCN(C(=O)Cc5ccccc5)C[C@@H]34)cc2)cc1 | 58.2% (active)
3 | COc1ccc(-c2ccc([C@H]3[C@H](CO)N4CCCCN(C(=O)Cc5ccncc5)C[C@@H]34)cc2)cc1 | 17.6% (inactive)
4 | C/C=C/c1ccc([C@H]2[C@H](CO)N3CCCCN(C(=O)Cc4ccncc4)C[C@@H]23)cc1 | 11.1% (inactive)
5 | O=C(Cc1ccccn1)N1CCCCN2[C@@H](CO)[C@@H](c3ccc(C#Cc4ccccc4)cc3)[C@@H]2C1 | 33.5% (inactive)

Reference: PubChem BioAssay AID651742 (Broad Institute, 2012)
